From PubChem BioAssay AID687043 (Milwaukee Institute for Drug Discovery, 2013)
The whole screen tested about 16,000 compounds, of which about 250 (1.6%) were called active.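 Rule for the calls: active = inhibition above the average over every tested compound plus 3 SD (cut at about 40% in these data); inactive = the rest.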 This excerpt belongs to a sample that is enriched for actives.

The compounds below were run on Hepatitis C virus NS3 helicase (assay: compounds blocking NS3h DNA binding – biochemical, fluorescence polarization, ChemBridge library, primary screen (AID 687043)). Conditions: NS3h Cy5-dT15 DNA binding, at 100 µM, stronger effect = higher value.

inhibition, inactive:
Cn1c(=O)c2c(nc(Sc3ncn[nH]3)n2C)n(C)c1=O -6.5%, CCOc1ccc(NC(=O)CC2S/C(=N/N=C3/CCCc4ccccc43)NC2=O)cc1 (stereo not drawn) 16.3%, Cc1cc(C)n(C(=O)c2cc(F)c(F)cc2Cl)n1 3.6%, COc1ccc(Cl)cc1NC(=O)Cn1nc([N+](=O)[O-])cc1C 11.3%, O=C(Cn1cncn1)c1ccc(F)c(F)c1 -2.3%, CCN(CC)c1ccc(/C=C2\C(=O)NC(=O)N(c3ccc(OC)cc3)C2=O)c(OC)c1 -5.2%, Cc1ccc(COc2ccc3oc(C)c(C(=O)O)c3c2)cc1 5.2%, COc1ccc(OC)c(C=NN2CCN(Cc3ccc(C)cc3C)CC2)c1 11.9%, COc1ccc(N=Cc2sccc2C)c([N+](=O)[O-])c1 4.3%, O=C(c1cnn2c(C(F)(F)F)cc(-c3cccs3)nc12)N1CCCc2ccccc21 14.1%, COc1cc(C(=S)N2CCOCC2)cc(OC)c1OC(=O)c1ccc(Br)cc1 15.4%, CCOc1ccc(C2=C/C(=C/c3ccc(OC)c(OC)c3)C(=O)O2)cc1 -0.3%, COc1ccc(OC)c(N(CC(=O)Nc2cccc(Br)c2)S(C)(=O)=O)c1 9.1%, O=C(NNC(=O)c1ccc(-c2ccccc2)cc1)Nc1ccccc1 6.7%, CC1=C(C(=O)OCC2CCCO2)C(c2cccc(C(F)(F)F)c2)C2=C(CCCC2=O)N1 (stereo not drawn) -1.6%, CCOc1cccc2c1N(C(=O)c1ccc(OC)cc1)C(C)(C)C(=S)C2=C1SC(C(=O)OC)=C(C(=O)OC)S1 0.9%, COc1ccc2oc(=O)c(C(N)=O)cc2c1 2.8%, O=C(CSc1ccccn1)N1c2ccccc2Sc2ccccc21 10.2%, CC(C)c1ccc(/C=C(\C(=O)c2ccccc2Cl)c2nc3ccccc3o2)cc1 10.6%, Oc1ccc(Br)cc1CN1CCN(Cc2ccccn2)CC1 -7.5%, COc1ccc(Nc2nc(-c3ccccc3)c3cc(C)ccc3n2)cc1 6.7%, O=C(Nc1c(F)cc(F)cc1Br)c1cc2n(n1)C(C(F)(F)F)CC(c1cccs1)N2 (stereo not drawn) 11.4%, O=c1oc(-c2ccco2)nc2ccc(Cl)cc12 -3.4%, CCC(=O)N1CCN(c2ccc(C(=O)c3ccccc3)cc2F)CC1 -2.8%, O=C(NC(=S)Nc1ccc2oc(-c3cccnc3)nc2c1)c1ccc(Cl)cc1 -3.5%, CCC(=O)/C=C1\Sc2ccccc2N1CC -1.3%, Cc1ccc(N2C(=O)/C(=C/c3ccc(Oc4ccc([N+](=O)[O-])cn4)cc3)C(=O)NC2=S)cc1 25.1%, CC(C)Oc1ccc(/C=C(/NC(=O)c2ccccc2)C(=O)Nc2ccccc2)cc1 14.7%, COc1ccc(Br)cc1/C=C1/SC(=S)N(c2cccc(C(F)(F)F)c2)C1=O 11.5%, O=[N+]([O-])c1ccc2c(c1)S(=O)(=O)N=C2Nc1cccnc1 -7.4%, Cc1cccc(N(CC(=O)O)S(C)(=O)=O)c1 4.5%, Cc1ccc(N2C(=O)CC(NCc3ccc(F)cc3)C2=O)cc1 (stereo not drawn) 5%, CCOC(=O)c1ccc(N2NC(=O)/C(=C/c3ccc(O)cc3)C2=O)cc1 5.1%, O=S(=O)(Nc1ccc(O)c(-c2c(O)ccc3ccccc23)c1)c1cc(Cl)ccc1Cl 4.2%, Cc1cccc(-c2cc(NC(=O)COc3ccc(Cl)cc3Cl)n[nH]2)c1 -2.4%, COC(=O)C1=C(C)NC2=C(C(=O)CC(c3ccc(OC)c(OC)c3)C2)C1c1ccc(OC)c(OC)c1 (stereo not drawn) 7.3%, Cc1ccc(C(=O)Nc2ccc(C(C)C)cc2)cc1C 3.2%, FC(F)(F)c1ccc(/C=N\N2CCN(Cc3cccc4ccccc34)CC2)cc1 3.6%, COc1ccc(C2CC(=O)C3=C(C2)Nc2ccccc2NC3c2cccc(Cl)c2)cc1 (stereo not drawn) 9.2%, CC(C)(C)c1ccc(C2C(C(=O)c3ccco3)=C(O)C(=O)N2c2ncc(S(=O)(=O)c3ccc([N+](=O)[O-])cc3)s2)cc1 (stereo not drawn) 9.7%, CCCCCCN1C(=O)C(O)=C(C(C)=O)C1c1ccc(Br)cc1 (stereo not drawn) -0.7%, CCOc1cc(/C=c2\sc3nc4ccccc4n3c2=O)ccc1OC(C)c1ccccc1 (stereo not drawn) 2.5%, COC(=O)c1cc(C(=O)N(Cc2ccccc2)c2ccccn2)cc([N+](=O)[O-])c1 8.4%, CCOc1ccc(C2(Cc3ccccc3)C(=O)c3ccccc3C2=O)cc1 5.5%, O=C(NCCc1c[nH]c2ccccc12)c1cccs1 8.2%, O=C(c1nn2c(c1Cl)NC(c1cccs1)CC2C(F)(F)F)N1CCN(c2ccc(F)cc2)CC1 (stereo not drawn) 5.2%, CC(Oc1cccc(Cl)c1)C(=O)Nc1ccccc1C(=O)N1CCN(Cc2ccccc2)CC1 (stereo not drawn) 0.3%, Cc1ccccc1OCC(=O)Nc1ccc(OC(F)(F)F)cc1 2.3%, CCc1ccc2oc(-c3ccc(NC(=O)c4ccccc4[N+](=O)[O-])cc3)nc2c1 17.7%, Cc1cc(C)n(C(=O)COc2cccc3ccccc23)n1 7.8%, O=C(NCCN1CCOCC1)/C(=C/c1ccc(F)cc1)NC(=O)c1ccccc1 15.5%, COc1ccc(-c2nc3cc(NC(=O)C(C)C)ccc3o2)cc1OC -6.3%, O=C(Nc1cc(C(F)(F)F)ccc1Cl)C1CC(=O)N(c2ccc(Br)cc2)C1 (stereo not drawn) 2.2%

inhibition, active:
O=c1c2c(nc3cc(-c4cccc(F)c4)[nH]n13)CCS2 57.3%, N#Cc1c(N)nc2sc(C(=O)Nc3ccccc3)c(N)c2c1-c1ccco1 65.7%, CCN(CC)c1ccc(C=C2C(=O)N(C)C(=O)N(C)C2=O)c(O)c1 120%, C=CCN1C(=O)/C(=C\c2cc(OC)c(O)c([N+](=O)[O-])c2)C(=O)NC1=S 81.2%, O=C1NC(=O)C(=Cc2cc([N+](=O)[O-])cc(Br)c2O)C(=O)N1 48.9%
